Among all 220,000 compounds or so, about 830 (0.38%) were called active.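 How the source made its calls: active means compound inhibiting the enzyme by more than half at any dose during confirmatory dose-response retesting; inconclusive means strong single-dose inhibitors picked by rank but not retested; inactive means the rest.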 Only a sample is shown. Entries with a potency or affinity are not part of this list.
Each molecule was assayed against Leucine aminopeptidase (Plasmodium falciparum (isolate 3D7)) (UniProt Q8IL11) (assay: P. falciparum M17LAP inhibitors, primary screen, biochemical, fluorogenic H-Leu-NHMec substrate, 1536-well (AID 1619;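 further: plate controls were full reaction with DMSO carrier for no effect and no enzyme background for full effect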)). Conditions: recombinant M17LAP, H-Leu-NHMec fluorogenic kinetic assay; at 30 µM; stronger effect = higher value.
Sequence of Leucine aminopeptidase (Plasmodium falciparum (isolate 3D7)) (Q8IL11 whole entry, looked up): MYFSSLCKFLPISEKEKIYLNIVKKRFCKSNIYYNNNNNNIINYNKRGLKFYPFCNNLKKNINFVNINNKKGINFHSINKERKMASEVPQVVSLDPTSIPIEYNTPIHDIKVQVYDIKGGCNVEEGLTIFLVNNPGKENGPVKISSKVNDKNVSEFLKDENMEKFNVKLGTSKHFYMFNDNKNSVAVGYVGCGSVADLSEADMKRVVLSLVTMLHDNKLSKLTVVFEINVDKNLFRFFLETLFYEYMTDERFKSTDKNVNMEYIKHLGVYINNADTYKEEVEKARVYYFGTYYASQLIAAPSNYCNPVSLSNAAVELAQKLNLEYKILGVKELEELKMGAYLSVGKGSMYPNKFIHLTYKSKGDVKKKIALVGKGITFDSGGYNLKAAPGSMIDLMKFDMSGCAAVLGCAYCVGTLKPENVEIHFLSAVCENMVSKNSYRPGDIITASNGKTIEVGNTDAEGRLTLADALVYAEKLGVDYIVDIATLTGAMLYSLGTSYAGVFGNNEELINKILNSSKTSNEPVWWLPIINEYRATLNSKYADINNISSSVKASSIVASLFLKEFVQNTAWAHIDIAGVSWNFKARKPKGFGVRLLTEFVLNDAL

inhibition, inactive:
CC(C(O)C12CC3CC(CC(C3)C1)C2)N1CCCCC1 (stereo unspecified) 9.11%
Cc1nn(-c2ccccc2)c(C)c1/C=C/C(=O)OC(C)C(=O)Nc1ncc(Cl)cc1Cl (stereo unspecified) -12.7%
Cc1cc(=O)n(CNC(=O)c2ccccc2)c(=S)[nH]1 -9.25%
O=C(CSc1nc2ccccc2[nH]1)Nc1ccc2c(c1)CCC2 1.81%
Nc1cc(=O)[nH]c(SCC(=O)Nc2ccc3c(c2)CCC3)n1 53.8%
O=C(CSc1nc2ccc(Cl)cc2[nH]1)Nc1ccc2c(c1)CCC2 3.87%
Cn1cnnc1SCC(=O)Nc1ccc2c(c1)CCC2 42.8%
O=C(CSc1nncs1)Nc1ccc2c(c1)OCCO2 23.5%
CCC(C)c1c(O)nc(SCC(=O)Nc2ccccc2)[nH]c1=O (stereo unspecified) 25.4%
O=C(CSc1nccc(=O)[nH]1)Nc1ccc2c(c1)OCCO2 -0.7%
CC(C)Cc1c(O)nc(SCC(=O)Nc2ccc3c(c2)CCC3)[nH]c1=O 54.1%
Cc1coc(C)c1C(=O)CC1(O)C(=O)Nc2cc(Cl)cc(Cl)c21 (stereo unspecified) -6.03%
Cc1ccc(S(=O)(=O)N(C)C)cc1NC(=O)COc1ccc(-c2nnco2)cc1 -1.3%
CC(NS(=O)(=O)c1ccc([N+](=O)[O-])cc1)C(=O)NN (stereo unspecified) 5.26%
O=C1NC(=S)N/C1=C/c1cccn1-c1ccc([N+](=O)[O-])cc1 -21%
COc1ccc(OC)c(/C=C/C(=O)OCC(=O)Nc2ccc(Cl)c(S(=O)(=O)N(C)C)c2)c1 5.28%
Cc1cc(C)n(C(=O)c2ccc(C)o2)n1 6.21%
Cc1ccc(S(=O)(=O)c2ccc(NN)cc2)cc1 20.8%
Cc1ccc(C2N(c3nccs3)C(=O)C3CCCN32)cc1 (stereo unspecified) -15.4%
Fc1ccc(COc2ccccc2C(=S)N2CCCC2)cc1 10.6%
CN(C)S(=O)(=O)c1ccc(C(=O)NCc2ccccn2)cc1 -3.48%
CC(=O)NS(=O)(=O)c1ccc(N=c2ssc3c2-c2cc(C)ccc2NC3(C)C)cc1 55%
Cc1cc2c(cc1C)-c1c(ssc1=Nc1ccc(S(N)(=O)=O)cc1)C(C)(C)N2 -1.4%
Cc1ccc(S(=O)(=O)NC(=O)Nc2cc(C)ccc2F)cc1 -4.66%
CC(=O)NS(=O)(=O)c1ccc(NS(=O)(=O)c2ccc(F)cc2)cc1 -13%
Cc1nn(-c2ccc(Cl)c(Cl)c2Cl)c(=O)c2ccccc12 -4.32%
N#CC(C#N)=Cc1ccc(OC(=O)c2ccccn2)cc1 15.9%
COc1cc2c(cc1OC)C1(Nc3c-2c(-c2ccccc2)nn3-c2ccccc2)C(=O)Nc2ccccc21 (stereo unspecified) 0.95%
O=C(COC(=O)c1cnccn1)Nc1ccc2c(c1)OCO2 13.5%
CCOc1ccc(CCNC(=O)CN(C)S(=O)(=O)c2ccc3c(c2)CCC(=O)N3)cc1OCC -8.18%
COC(=O)CN(Cc1ccccc1)S(=O)(=O)c1ccc(OC)c(OC)c1 -2.5%
O=S(=O)(c1cccs1)N1CCN(c2ncccn2)CC1 -7.79%
COc1ccc(C(=O)Nc2ccccc2N2CCOCC2)cc1[N+](=O)[O-] 7.12%
CCOC(=O)c1c(-c2cccs2)csc1NC(=O)CC(C)C 7.23%
CCOC(=O)c1c(-c2cccs2)csc1NC(C)=O -14.7%
Cc1ccc(OCCCN2C(=O)C(=O)c3cccc(C)c32)cc1 13.8%
OC1NC(=S)N(c2ccccc2)C1O (stereo unspecified) 8.92%
COc1ccc(C2NC(=S)N3C(c4ccc(OC)cc4)NC(=S)N23)cc1 (stereo unspecified) 34.8%
COc1cccc(CC(NC(C)=O)C(=O)NC2CCN(c3nnnn3-c3ccccc3)CC2)c1 (stereo unspecified) 5.55%
CN(CCC#N)CC(=O)Nc1ccc(NC(=O)CN(C)CCC#N)cc1 -4.87%
NC(=O)c1ccc(-c2ccccc2F)cc1 6.07%
O=S1(=O)N=C(Nc2ccc(O)c(CN3CCCCC3)c2)c2ccccc21 18.9%
CCOC(=O)c1c(NC(=O)CSc2nnc(C)c(=O)[nH]2)sc(C)c1C 11.9%
Cc1nnc(SCC(=O)Nc2sc3c(c2C(N)=O)CCCC3)[nH]c1=O 49.5%
CCOC(=O)c1c(NC(=O)CSc2nnc(C)s2)sc2c1CCCCC2 -4.03%
COC(=O)c1c(NC(=O)CSc2nnc(C)c(=O)[nH]2)sc(C)c1C 21.5%
Cc1ccc(C(=O)c2cn[nH]c2-c2ccccc2O)cc1 44.9%
CCOC(=O)C1(C(=O)OCC)C(c2ccccc2)CC(O)N1C(C)=O (stereo unspecified) 1.54%
NC(=O)c1ccc(NC(=O)c2ccccc2S(=O)(=O)c2ccccc2[N+](=O)[O-])cc1 9.64%
O=C(O)CC/C(=N\NC(=O)c1ccccc1)c1cccs1 18.4%
COC(=O)N/N=C(\CCC(=O)O)c1cccs1 6.69%
Brc1ccc(/C=N/Nc2ncnc3c2cnn3Cc2ccccc2)cc1 -4.47%
CC(C)c1nc(SCC(=O)Nc2ccc([N+](=O)[O-])cc2Br)n[nH]1 6%
Cc1nnc(SCC(=O)c2ccc(C(C)C)cc2)s1 -0.89%
NC(=O)SCC(=O)Nc1ccccc1C(=O)O 9.51%
Nc1nc(SCC(=O)Nc2ccc([N+](=O)[O-])cc2Br)n[nH]1 10.2%
O=C(CSc1ccccc1)Nc1ccccc1C(=O)O 18.8%
COc1ccccc1NC(=O)CSc1nc(N)cc(N)n1 10.8%
COc1ccccc1NC(=O)CSc1ncn(-c2ccccc2)n1 5.61%
CC(C)c1ccc(C(=O)CSc2n[nH]c(-c3ccncc3)n2)cc1 6.54%
Cc1cc(C)cc(N2C(=O)CC(N(C(=O)c3ccco3)c3cc(C)cc(C)c3)C2=O)c1 (stereo unspecified) 3.47%
